This passage reports Potency results from PubChem BioAssay AID743383 (National Center for Advancing Translational Sciences (NCATS), 2014).

SMILES strings stand for the structures. Active and inactive are the calls of the source. The call rests on the fitted dose curve.

Chain of Phosphatidylinositol 5-phosphate 4-kinase type-2 alpha (Homo sapiens) (P48426 whole entry, looked up, canonical isoform): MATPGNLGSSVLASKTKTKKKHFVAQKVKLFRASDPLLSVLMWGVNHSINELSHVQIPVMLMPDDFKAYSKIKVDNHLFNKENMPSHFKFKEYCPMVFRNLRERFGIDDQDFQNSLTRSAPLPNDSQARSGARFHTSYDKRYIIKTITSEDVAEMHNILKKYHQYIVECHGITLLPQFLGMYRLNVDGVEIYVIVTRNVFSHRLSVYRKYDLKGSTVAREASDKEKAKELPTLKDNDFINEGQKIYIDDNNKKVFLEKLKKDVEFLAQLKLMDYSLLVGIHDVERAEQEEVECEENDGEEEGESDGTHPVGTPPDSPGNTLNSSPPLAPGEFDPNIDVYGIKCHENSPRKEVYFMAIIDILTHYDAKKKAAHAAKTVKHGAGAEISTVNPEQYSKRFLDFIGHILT

This assay concerns the target Phosphatidylinositol 5-phosphate 4-kinase type-2 alpha (Homo sapiens) (UniProt P48426). Kind of assay: qHTS for Inhibitors of PI5P4K: PI5P4K-alpha 32P-ATP TLC Secondary Assay for Probe SAR. The settings on record: recombinant PI5P4K-alpha, 32P-ATP TLC PI(4,5)P2 formation. From the text:
In addition to finding PI5P, we discovered the type II phosphatidylinositol 5-phosphate 4-kinase (PI5P4K) family (alpha, beta, gamma isoforms) that catalyze the conversion of PI5P to PI(4,5)P2. Alternatively, PI(4,5)P2 can also be synthesized through phosphatidylinositol-4-phosphate (PI4P) by the type I phosphatidylinositol 4-phosphate 5-kinases (PI4P5K). These PI5P4K enzymes therefore represent one way by which cells can regulate endogenous PI5P levels and play important roles in insulin signaling and in stress responses. […] A qHTS PI5P4K-alpha ADP-Glo assay was developed to identify specific modulators of human PI5P4K, phosphatidylinositol-5-phosphate 4-kinase (Type II PIPK). To confirm that the active compounds and their analogs were true and selective inhibitors, a secondary Thin-layer Chromatography (TLC) assay against recombinant PI5P4K-alpha, PI4P5K-alpha or PI5P4K-beta that utilize a radioactively labeled ATP were developed. The data herein are the result of the PI5P4Kalpha TLC assay. […]
The kinase reaction was carried out in a total of 50 microL of kinase buffer (50 mM HEPES pH 7.4 and 10 mM MgCl2) containing 20 microM of the lipids that were suspended by sonication. […] The radiolabeled product, PI(4,5)P2, was quantified with a phosphorimager (Molecular Dynamics, STORM840, GE Healthcare, Waukesha, WI, USA).
As to `O=C1Nc2ccc(C(=O)c3ccco3)cc2/C1=C/c1cc(Cl)c(O)c(Cl)c1`, the Potency is 18 nM (active).
